# Screening data: PubChem, several laboratories
# Most compounds without a hit are left out; they make up all but 2.1% or so of the library.
# CCHFV vOTU inh = blocks the CCHF virus ovarian tumor domain protease | inhibition, % at 11.5 µM | AID 651958 | actives 0.55% (n = 370,000) | CCHFV vOTU protease, Pep-AMC fluorescence; in the data active means inhibition above about 30%; further: 0% = vehicle wells with enzyme and 100% = no enzyme wells
# PrPC surface inh = cell surface PrPC inhibition, primary TR-FRET screen. P04156. TR-FRET read-out. inhibition, % at 13.8 µM. actives 0.43% (n = 370,000). AID 720596; in the data active means inhibition above about 24%; further: 0% = median of the test wells and 100% = reference compound wells
# PrP 5UTR inh = inhibition of PrP 5' UTR reporter expression; actives 0.35% (n = 340,000); cell-based PrP 5' UTR mRNA reporter, plate reader; AID 488862; inhibition, % (no concentration beside the values); in the data active means inhibition above about 52%; further: 0 = median of the neutral control wells
# PfHsp40 rescue = rescue of PfHsp40-mediated yeast toxicity. S. cerevisiae expressing PfHsp40, growth rescue, ATP luminescence. growth rescue, % at 12.5 µM. actives 0.68% (n = 340,000). AID 504582; in the data active means growth rescue above about 28%, passing the limit was not always enough; inconclusive means no clear call, values can overlap the other calls;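 further: yeast W303a lacking pdr1 and pdr3 grown in galactose medium; growth measured after three days at 30 °C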
# ugtP null kill = growth inhibition of S. aureus ugtP deletion strain; S. aureus RN4220 ugtP deletion, OD600 growth, 16 h; actives 0.54% (n = 330,000); growth inhibition, % (no concentration beside the values); in the data active means growth inhibition above about 68%;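 further: plate controls were untreated wells for no effect and antibiotic for full effect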
# Sa RN4220 lethal = kills Staphylococcus aureus RN4220; S. aureus RN4220 growth, OD600, 16 h; inhibition, % (test concentration not listed); actives 0.33% (n = 330,000); in the data active means inhibition above about 85%;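 further: plate controls were untreated cells for no effect and reference antibiotic for full effect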
# Starred values were filed as active, the others as inactive; ? = inconclusive; . = not tested or not shown.
SMILES,CCHFV vOTU inh,PrPC surface inh,PrP 5UTR inh,PfHsp40 rescue,ugtP null kill,Sa RN4220 lethal
COc1cc(C=NNC(=O)CCn2cnc(-c3ccccc3)c2-c2ccccc2)ccc1O,.,.,.,.,-2,6
Cc1onc(-c2ccccc2)c1C(=O)NNC(=S)NC(=O)c1ccc2c(c1)OCO2,0,-7,-20,48*,22,29
COC(=O)C1=C(c2c(C)noc2C)CC2CCC1N2C(=O)N1CCC(C)CC1 (stereo unspecified),.,.,.,.,-7,6
CCCCc1n[nH]c2c1C(=NO)CC(c1ccccc1)C2 (stereo unspecified),.,.,.,.,-4,10
CCOc1ccc(C(=O)NCc2ccccn2)cc1,.,.,-11,0,4,-2
C/C(=N\NC(=O)c1ccc(O)cc1)c1cccc(NC(=O)c2ccc(Cl)cc2)c1,-13,8,-27,44*,.,.
O=C(NN=Cc1ccc2ccccc2c1)c1ccc(COc2ccc3c(c2)CCC3)o1,.,.,.,.,9,-4
Fc1cccc(CCN2C(=S)NC[C@@H]2CC2CCCCC2)c1,17,8,-3,122*,.,.
O=C(CC=NOCc1ccc(Cl)cc1)c1cnc(-c2ccccc2)s1,.,.,.,.,4,-2
Nc1nnnn1CC(=O)NN=Cc1cc([N+](=O)[O-])ccc1O,.,.,.,.,81,93*
Nc1nc(N(Cc2ccccc2)Cc2ccccc2)nc(C(F)(F)F)n1,11,2,.,3,98*,7
O=S(=O)(Nc1ccc(N=Nc2ccccc2)cc1)c1ccccc1,14,-13,-5,102*,-2,-10
CN(C)CCCN(C(=O)COc1ccc(Cl)cc1)c1nc2cc3c(cc2s1)OCCO3,-12,-7,-35,1,91*,-1
COc1ccc(C(=O)Nc2cccc(C(C)=NNC(=O)c3ccc([N+](=O)[O-])cc3)c2)cc1OC,.,.,.,.,3,-1
O=C(O)CC(CC(=O)Nc1ccc(-n2ccc(C(F)(F)F)n2)cc1)c1ccccc1 (stereo unspecified),1,6,-2,-1,10,1
O=C(O)c1cc(NCc2c(F)cccc2Cl)ccc1N1CCOCC1,0,5,-5,105*,6,6
CC1CC2C3CC(F)C4=CC(=O)C=C[C@]4(C)[C@@]3(Cl)C(O)C[C@]2(C)C1C(=O)COC(=O)C(C)(C)C (stereo partly specified),.,.,.,.,-7,1
COc1ccc(C=NNc2nc(Nc3ccccc3)nc(N3CCCC3)n2)cc1,.,.,.,.,8,10
COc1ccc(N2CCN(C(=O)c3ccc(CS(=O)Cc4ccc(Cl)cc4)o3)CC2)cc1 (stereo unspecified),27,-2,-7,-1,99*,-8
CC(C)(C)c1cc(C(=O)NN=Cc2ccccc2O)n(-c2ccccc2)n1,.,.,.,.,100*,68
O=C1NC(Cc2ccccc2)C(=O)N2C1C[C@@]1(Br)c3ccccc3N(S(=O)(=O)c3ccc(F)cc3)C21 (stereo partly specified),.,.,.,.,-7,14
CC(=NNC(=O)C1CCCN1C(=O)c1ccc([N+](=O)[O-])cc1)c1ccc(Br)cc1 (stereo unspecified),.,.,.,.,5,2
NC(=O)c1ccc(N=C2C(=O)Nc3ccc([N+](=O)[O-])cc32)cc1,116*,-8,-7,0,4,-3
CCOC(=O)Cc1csc(NC(=O)c2c(O)c3ccccc3n(CC(C)C)c2=O)n1,-2,-2,-11,0,98*,97*
S=c1nc(C2CC2)[nH]c2ccccc12,9,15,-17,1,-4,-1
SMILES,CCHFV vOTU inh,PrPC surface inh,PrP 5UTR inh,PfHsp40 rescue,ugtP null kill,Sa RN4220 lethal
CN1/C(=C\C(=O)c2cccs2)C(C)(C)c2ccccc21,17,2,-33,153*,-1,20
Cc1cc(C)cc(N=c2c([N+](=O)[O-])nn(-c3cccc(Cl)c3)n2O)c1,4,-10,-26,-1,84,88*
O=C(NN=Cc1ccc(Cl)cc1)C1=NOC2COC3(CCN(c4ccc([N+](=O)[O-])cc4)CC3)OCC12 (stereo unspecified),.,.,.,.,-7,-3
O=[N+]([O-])c1cc(Cl)c(O)c2ncccc12,13,-3,-17,24,98*,99*
O=C(NC1CCCC1)C(c1ccncc1)N(Cc1ccco1)C(=O)c1ccc(-c2ccccc2)[nH]1 (stereo unspecified),9,13,-36,1,7,10
O=C1c2cccc3c(N4CCOCC4)c([N+](=O)[O-])cc(c23)C(=O)N1c1cccc2ccccc12,3,4,-10,0,97*,95*
O=C(Nc1ccc(Cl)cn1)c1cc2ccccc2o1,6,-4,-125,2,-4,-4
CC1CN(C(C)CO)C(=O)c2cc(NS(=O)(=O)c3cn(C)cn3)ccc2OC1CN(C)Cc1ccc(C(=O)O)cc1 (stereo unspecified),.,.,.,.,4,7
COc1cccc(-c2nc(=S)c3c(n2Cc2ccco2)CCCC3)c1,12,-9,-22,3,85*,-3
CCOC(=O)c1ccc(-c2ccc3[nH]c4ccccc4c(=O)c3c2)cc1F,-2,1,-5,-2,2,2
Cc1cccc(N=c2c([N+](=O)[O-])nn(-c3ccc(Cl)cc3)n2O)c1,-5,-2,-25,-1,4,-4
S=C(NNc1ccc2ccccc2c1)NC1CCCCC1,-6,4,-25,244*,13,2
COc1ccc([N+]([O-])=Cc2ccco2)cc1,.,.,.,.,0,0
CC(=O)Nc1cccc(OCc2ccc(F)cc2)c1,-3,-1,-31,70*,12,8
C#CCOCCOCCOCCNc1nc(N2CCN(C(=O)C(CCC(=O)O)n3cc(C(N)C(C)CC)nn3)CC2)nc(N2CCN(C(=O)C(C(C)CC)n3cc(C(N)CC(C)C)nn3)CC2)n1 (stereo unspecified),.,.,.,.,8,0
O=C(NC(=S)NC1CCCCCC1)c1cncc(Br)c1,10,-1,-30,33*,34,0
Cc1cc([N+](=O)[O-])cc(/C=N/n2c(C)nc3ccccc3c2=O)c1O,7,7,-47,192*,.,.
CCOC(=O)N1C2=NC(C(=O)OC)=C(C(=O)OC)C3N(C)c4ccccc4[C@]23CC1C(=O)OC (stereo partly specified),.,.,.,.,2,8
Cc1ccccc1-n1c(C)cc(/C=C(\C#N)C(=O)NCC2CCCO2)c1C (stereo unspecified),1,2,6,30*,0,1
Cc1c(CCC(=O)O)c(=O)oc2c(C)c3occ(-c4ccc(Cl)cc4)c3cc12,-3,-5,-26,1,101*,96*
C/C(C=Nn1cnnc1)=C/c1ccccc1,.,.,.,.,-4,5
CC1COC(=O)C(Cc2ccc(F)cc2)CCC=CCC(CC(=O)N(CCO)Cc2ccccc2)C(=O)N1 (stereo unspecified),.,.,.,.,-9,6
